About 2,000 (36%) of roughly 5,500 compounds were called active. Inconclusive results (about 18%) are left out. Rule as the data show it: active = normalized growth mostly below about 0.91 (no sharp cut-off); inconclusive = no clear call, values can overlap the other calls; inactive = mostly above about 0.92. Some of the results follow.
Experiment: chemical genetic growth profiling, strain panel (AID 1159580);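 also: tested at 20 µM; growth read once vehicle control cultures reached saturation at 30 °C; 1 = growth at the plate median or of vehicle wells; lower values mean less growth of the strain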
Conditions: growth OD
[1] = S. cerevisiae deletion strains, locus YAR019C, strain CDC15, stronger effect = lower value
[2] = S. cerevisiae deletion strains, locus YBL105C, strain PKC1, stronger effect = lower value
[3] = S. cerevisiae deletion strains, locus YBR135W, strain CKS1, stronger effect = lower value
[4] = S. cerevisiae deletion strains, locus YBR136W, strain MEC1, stronger effect = lower value
[5] = S. cerevisiae deletion strains, locus YBR160W, strain CDC28, stronger effect = lower value
[6] = S. cerevisiae deletion strains, locus YDL017W, strain CDC7, stronger effect = lower value
[7] = S. cerevisiae deletion strains, locus YDL028C, strain MPS1, stronger effect = lower value
[8] = S. cerevisiae deletion strains, locus YDL101C, strain DUN1, stronger effect = lower value
[9] = S. cerevisiae deletion strains, locus YDL108W, strain KIN28, stronger effect = lower value
[10] = S. cerevisiae deletion strains, locus YDL132W, strain cdc53, stronger effect = lower value
[11] = S. cerevisiae deletion strains, locus YDL214C, strain PRR2, stronger effect = lower value
[12] = S. cerevisiae deletion strains, locus YDR052C, strain DBF4, stronger effect = lower value
[13] = S. cerevisiae deletion strains, locus YDR054C, strain cdc34, stronger effect = lower value
[14] = S. cerevisiae deletion strains, locus YDR226W, strain ADK1, stronger effect = lower value
[15] = S. cerevisiae deletion strains, locus YDR477W, strain SNF1, stronger effect = lower value
[16] = S. cerevisiae deletion strains, locus YER123W, strain YCK3, stronger effect = lower value
[17] = S. cerevisiae deletion strains, locus YER133W, strain GLC7, stronger effect = lower value
[18] = S. cerevisiae deletion strains, locus YFL009W, strain cdc4, stronger effect = lower value
[19] = S. cerevisiae deletion strains, locus YFL029C, strain CAK1, stronger effect = lower value
[20] = S. cerevisiae deletion strains, locus YFR003C, strain YPI1, stronger effect = lower value
[21] = S. cerevisiae deletion strains, locus YFR019W, strain FAB1, stronger effect = lower value
[22] = S. cerevisiae deletion strains, locus YFR028C, strain CDC14, stronger effect = lower value
[23] = S. cerevisiae deletion strains, locus YGR040W, strain KSS1, stronger effect = lower value
[24] = S. cerevisiae deletion strains, locus YGR052W, strain FMP48, stronger effect = lower value
[25] = S. cerevisiae deletion strains, locus YGR092W, strain DBF2, stronger effect = lower value
[26] = S. cerevisiae deletion strains, locus YHR030C, strain SLT2, stronger effect = lower value
[27] = S. cerevisiae deletion strains, locus YHR079C, strain IRE1, stronger effect = lower value
[28] = S. cerevisiae deletion strains, locus YHR082C, strain KSP1, stronger effect = lower value
[29] = S. cerevisiae deletion strains, locus YHR205W, strain SCH9, stronger effect = lower value
[30] = S. cerevisiae deletion strains, locus YIL147C, strain SLN1, stronger effect = lower value
[31] = S. cerevisiae deletion strains, locus YJL095W, strain BCK1, stronger effect = lower value
[32] = S. cerevisiae deletion strains, locus YJL128C, strain PBS2, stronger effect = lower value
[33] = S. cerevisiae deletion strains, locus YJL157C, strain FAR1, stronger effect = lower value
[34] = S. cerevisiae deletion strains, locus YJR016C, strain ILV3, stronger effect = lower value
[35] = S. cerevisiae deletion strains, locus YJR066W, strain TOR1 (second series), stronger effect = lower value
[36] = S. cerevisiae deletion strains, locus YJR066W, strain TOR1, stronger effect = lower value
[37] = S. cerevisiae deletion strains, locus YKL048C, strain ELM1, stronger effect = lower value
[38] = S. cerevisiae deletion strains, locus YKL067W, strain YNK1, stronger effect = lower value
[39] = S. cerevisiae deletion strains, locus YKL101W, strain HSL1, stronger effect = lower value
[40] = S. cerevisiae deletion strains, locus YKL193C, strain SDS22, stronger effect = lower value
[41] = S. cerevisiae deletion strains, locus YKL203C, strain TOR2, stronger effect = lower value
[42] = S. cerevisiae deletion strains, locus YLR113W, strain HOG1, stronger effect = lower value
[43] = S. cerevisiae deletion strains, locus YLR133W, strain CKI1, stronger effect = lower value
[44] = S. cerevisiae deletion strains, locus YLR403W, strain SFP1, stronger effect = lower value
[45] = S. cerevisiae deletion strains, locus YML070W, strain DAK1, stronger effect = lower value
[46] = S. cerevisiae deletion strains, locus YMR001C, strain CDC5, stronger effect = lower value
[47] = S. cerevisiae deletion strains, locus YMR205C, strain PFK2 (second series), stronger effect = lower value
[48] = S. cerevisiae deletion strains, locus YMR277W, strain FCP1, stronger effect = lower value
[49] = S. cerevisiae deletion strains, locus YNL006W, strain LST8, stronger effect = lower value
[50] = S. cerevisiae deletion strains, locus YNL020C, strain ARK1, stronger effect = lower value
[51] = S. cerevisiae deletion strains, locus YNL161W, strain CBK1, stronger effect = lower value
[52] = S. cerevisiae deletion strains, locus YNL183C, strain NPR1, stronger effect = lower value
[53] = S. cerevisiae deletion strains, locus YNL207W, strain RIO2, stronger effect = lower value
[54] = S. cerevisiae deletion strains, locus YNL222W, strain SSU72, stronger effect = lower value
[55] = S. cerevisiae deletion strains, locus YNL307C, strain MCK1 (second series), stronger effect = lower value
[56] = S. cerevisiae deletion strains, locus YOL078W, strain AVO1, stronger effect = lower value
[57] = S. cerevisiae deletion strains, locus YOL136C, strain PFK27, stronger effect = lower value
[58] = S. cerevisiae deletion strains, locus YOR061W, strain CKA2, stronger effect = lower value
[59] = S. cerevisiae deletion strains, locus YOR119C, strain RIO1, stronger effect = lower value
[60] = S. cerevisiae deletion strains, locus YOR231W, strain MKK1, stronger effect = lower value
[61] = S. cerevisiae deletion strains, locus YOR329C, strain SCD5, stronger effect = lower value
[62] = S. cerevisiae deletion strains, locus YPL031C, strain PHO85, stronger effect = lower value
[63] = S. cerevisiae deletion strains, locus YPL153C, strain RAD53, stronger effect = lower value
[64] = S. cerevisiae deletion strains, locus YPL204W, strain HRR25, stronger effect = lower value
[65] = S. cerevisiae deletion strains, locus YPL209C, strain IPL1, stronger effect = lower value
[66] = S. cerevisiae deletion strains, locus YPL256C, strain CLN2, stronger effect = lower value
[67] = S. cerevisiae deletion strains, locus YPR025C, strain CCL1, stronger effect = lower value
[68] = S. cerevisiae deletion strains, locus YPR106W, strain ISR1, stronger effect = lower value
[69] = S. cerevisiae deletion strains, locus YPR111W, strain DBF20, stronger effect = lower value
[70] = S. cerevisiae deletion strains, strain NNK1, stronger effect = lower value
[71] = S. cerevisiae deletion strains, strain TSCII, stronger effect = lower value

Measured: normalized growth

O=[N+]([O-])c1cccc(C2CC(c3ccccc3)=Nc3ccccc3S2)c1 (stereo not drawn)
inactive: [1] 0.947 | [2] 0.953 | [3] 0.959 | [4] 0.974 | [5] 0.966 | [6] 0.97 | [7] 0.965 | [8] 0.95 | [9] 0.975 | [10] 0.952 | [11] 0.962 | [12] 0.973 | [13] 0.946 | [14] 0.953 | [15] 0.962 | [16] 1 | [17] 0.96 | [18] 0.959 | [19] 0.939 | [20] 0.973 | [21] 0.996 | [22] 0.948 | [23] 0.955 | [24] 1.06 | [25] 0.969 | [26] 0.976 | [27] 0.975 | [28] 0.997 | [29] 0.934 | [30] 0.969 | [31] 0.982 | [32] 0.93 | [33] 0.969 | [34] 0.954 | [35] 0.934 | [36] 0.974 | [37] 0.971 | [38] 0.968 | [39] 0.965 | [40] 0.954 | [41] 1.01 | [42] 0.927 | [43] 0.977 | [44] 0.95 | [45] 0.975 | [46] 0.946 | [47] 0.967 | [48] 0.952 | [49] 0.97 | [50] 0.963 | [51] 0.957 | [52] 0.985 | [53] 0.964 | [54] 0.958 | [55] 0.98 | [56] 0.952 | [57] 0.996 | [58] 0.949 | [59] 0.975 | [60] 0.983 | [61] 0.95 | [62] 0.961 | [63] 0.964 | [64] 0.979 | [65] 0.957 | [66] 0.939 | [67] 0.954 | [68] 0.967 | [69] 0.968 | [70] 0.963 | [71] 0.946

CC(C)(C)c1cc(C(=O)Nc2ccc3c(c2)OCO3)n(Cc2ccc(F)cc2)n1
active: [42] 0.858
inactive: [1] 0.987 | [2] 0.968 | [3] 0.979 | [4] 0.99 | [5] 0.98 | [6] 0.989 | [7] 0.991 | [8] 0.997 | [9] 0.986 | [10] 0.972 | [11] 0.908 | [12] 0.988 | [13] 0.993 | [14] 0.983 | [15] 0.938 | [16] 0.906 | [17] 0.955 | [18] 0.994 | [19] 0.98 | [20] 0.991 | [21] 0.938 | [22] 0.978 | [23] 0.916 | [24] 0.997 | [25] 0.902 | [26] 0.878 | [27] 0.926 | [28] 0.984 | [29] 0.86 | [30] 0.99 | [31] 0.877 | [32] 0.977 | [33] 0.909 | [34] 0.981 | [35] 0.889 | [36] 0.999 | [37] 0.931 | [38] 0.94 | [39] 0.891 | [40] 0.987 | [41] 0.994 | [43] 0.918 | [44] 0.906 | [45] 0.895 | [46] 0.982 | [47] 0.926 | [48] 0.971 | [49] 0.987 | [50] 0.889 | [51] 0.969 | [52] 0.928 | [53] 0.986 | [54] 0.983 | [55] 0.9 | [56] 0.981 | [57] 0.892 | [58] 0.874 | [59] 0.992 | [60] 0.876 | [61] 0.96 | [62] 0.934 | [63] 0.923 | [64] 0.909 | [65] 0.968 | [66] 0.887 | [67] 0.995 | [68] 0.964 | [69] 0.936 | [70] 0.974 | [71] 0.986

Cc1cc(C)c(Cn2nc(C(C)(C)C)cc2C(=O)Nc2cccc(C(F)(F)F)c2)c(C)c1
inactive: S. cerevisiae deletion strains, locus YAL013W, strain DEP1, stronger effect = lower value 0.991 | S. cerevisiae deletion strains, locus YBR229C, strain ROT2, stronger effect = lower value 1.06 | S. cerevisiae deletion strains, locus YCL061C, strain MRC1, stronger effect = lower value 0.99 | [8] 0.999 | S. cerevisiae deletion strains, locus YDR150W, strain NUM1, stronger effect = lower value 1.16 | S. cerevisiae deletion strains, locus YEL061C, strain CIN8, stronger effect = lower value 0.986 | S. cerevisiae deletion strains, locus YGR078C, strain PAC10, stronger effect = lower value 0.998 | [26] 1.1 | S. cerevisiae deletion strains, locus YHR087W, strain rtc3, stronger effect = lower value 0.999 | S. cerevisiae deletion strains, locus YJR043C, strain POL32, stronger effect = lower value 0.927 | S. cerevisiae deletion strains, locus YLR039C, strain RIC1, stronger effect = lower value 1.02 | S. cerevisiae deletion strains, locus YLR058C, strain SHM2 (second series), stronger effect = lower value 1 | S. cerevisiae deletion strains, locus YLR085C, strain ARP6, stronger effect = lower value 1.01 | S. cerevisiae deletion strains, locus YLR262C, strain YPT6, stronger effect = lower value 1.02 | S. cerevisiae deletion strains, locus YML094W, strain GIM5, stronger effect = lower value 1 | S. cerevisiae deletion strains, locus YMR219W, strain ESC1, stronger effect = lower value 0.998 | S. cerevisiae deletion strains, locus YMR263W, strain SAP30, stronger effect = lower value 0.988 | S. cerevisiae deletion strains, locus YNL153C, strain GIM3, stronger effect = lower value 1 | S. cerevisiae deletion strains, locus YNL298W, strain CLA4 (second series), stronger effect = lower value 1.02 | S. cerevisiae deletion strains, locus YNL322C, strain KRE1, stronger effect = lower value 0.992 | S. cerevisiae deletion strains, locus YNR030W, strain Alg12, stronger effect = lower value 0.994 | S. cerevisiae deletion strains, locus YOL006C, strain TOP1, stronger effect = lower value 1.06 | S. cerevisiae deletion strains, locus YPL055C, strain LGE1, stronger effect = lower value 1.05 | S. cerevisiae deletion strains, locus YPL241C, strain CIN2, stronger effect = lower value 0.995 | S. cerevisiae deletion strains, locus YPR135W, strain CTF4, stronger effect = lower value 1.07 | S. cerevisiae strains, strain wild type, stronger effect = lower value 1

Reference: PubChem BioAssay AID1159580 (chemical genetic matrix, 2015)
